# This is a sample that favours compounds with a hit; in the whole collection about 8.7% have one here.
# PostGolgi ctrl: inhibits growth of the yeast control strain. efflux-deficient yeast background strain, growth absorbance A615, 16 h. inhibition, % at 10 µM. actives 5% (n = 98,000). AID 738
# Smad3 FoxH1 inh: inhibitors of human Smad3 transcription factor binding; P84022; TR-FRET Smad3/Dy647-FoxH1 peptide binding, europium anti-His; inhibition, % at 25 µM; actives 0.29% (n = 88,000); AID 630;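 active = compounds that reduce the energy-transfer binding signal between the protein and its labelled peptide by more than half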;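 also: 0% = Smad3 plus labelled peptide maximal FRET and 100% = peptide-only background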
# Target sequence (P84022 whole entry, looked up): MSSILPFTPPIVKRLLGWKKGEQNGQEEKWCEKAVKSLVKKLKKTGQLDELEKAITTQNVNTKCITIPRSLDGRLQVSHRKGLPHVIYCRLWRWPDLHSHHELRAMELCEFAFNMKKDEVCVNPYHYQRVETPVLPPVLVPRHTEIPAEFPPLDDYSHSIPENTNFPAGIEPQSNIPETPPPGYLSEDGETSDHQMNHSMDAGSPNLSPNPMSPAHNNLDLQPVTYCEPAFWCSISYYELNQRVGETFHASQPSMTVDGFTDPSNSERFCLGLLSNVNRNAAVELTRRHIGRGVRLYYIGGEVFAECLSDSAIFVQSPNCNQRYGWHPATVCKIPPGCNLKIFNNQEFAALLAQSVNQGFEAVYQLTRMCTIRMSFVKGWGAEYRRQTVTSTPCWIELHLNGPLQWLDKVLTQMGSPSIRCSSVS
# PostGolgi yeast: growth inhibition of a yeast mutant, post-Golgi transport screen; actives 0.9% (n = 98,000); AID 739; inhibition, % at 10 µM; post-Golgi transport phenotypic cell assay;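 also: yeast cells grown in 1536-well plates; yeast grown about 18 h at 30C before absorbance read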
# TNAP act mid DEA: activates human TNAP at intermediate phosphate acceptor concentration; purified TNAP, CDP-star luminescence, 100 mM DEA, 30 min; stronger effect = higher value; scale: 0 levamisole-inhibited, 1 vehicle-only enzyme; P05186; 64,000 tested, under 10 active; AID 813; activation factor at 20 µM;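 active = activation factor of at least 2 at 20 µM, relative to controls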
# hDAT+cocaine: changed human dopamine transporter uptake under cocaine IC80; LLC-PK1 hDAT cells, [14C]-dopamine uptake with cocaine IC80; actives deviate in either direction; AID 449768; actives 1.3% (n = 110,000); Q01959; B-score at 10 µM;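 active = Z score or B-score, a plate-position-corrected score, falls beyond the plate's 99.7% confidence bounds, in either direction; inactive = both scores lie inside the 99.7% bounds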;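 also: scored against the spread of the other compound wells on the same plate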
# Cav32 inh: inhibitors of human Cav3.2 T-type calcium channel; O95180; actives 4% (n = 100,000); B-score at 10 µM; Cav3.2-expressing cells, Fluo-4 calcium fluorescence FDSS; stronger effect = lower value; AID 449739;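 active = single-dose well whose peak fluorescence ratio is a statistical outlier from its plate by either plate-standardised score or position-corrected B-score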
# * hit, by the source's call; . = not tested or not shown; [ ] = dose if it differs, or a comment. Rule as the data show it, unless noted: active = inhibition above about 30%; inactive = the rest.
SMILES,PostGolgi ctrl,Smad3 FoxH1 inh,PostGolgi yeast,TNAP act mid DEA,hDAT+cocaine,Cav32 inh
O=C(NCc1cccs1)C1CCC(CNS(=O)(=O)c2ccc(Br)s2)CC1 (configuration not stated),3,-4,0,1,-0.17,-2.9
OCCNc1nc(SCc2ccccc2)nc2sc3c(c12)CCC3,74*,4,-1,.,.,.
CCn1c(CCn2ccnc2C)n[nH]c1=S,38*,7,-4,0.9,0.11,-0.61
O=S(=O)(Nc1nc2ccccc2[nH]1)c1ccccc1,-3,4,-3,0.8,-0.05,0.0097
COc1ccc(Cl)cc1N(C)C(=O)CCc1nc(-c2ccc(C)cc2)no1,33*,-6,-3,0.9,-0.044,-5.7*
Cc1cc(C)cc(NC(=O)c2cc(S(=O)(=O)NCc3ccco3)ccc2F)c1,2,-18,-2,0.9,0.47,-2.9
Cc1ccc(NC(=O)/C(=C\c2ccccc2)NC(=O)/C=C/c2ccccc2)cc1,6,.,-1,.,0.89,-4.9*
O=C(c1ccco1)N1CCN(C(=O)c2sccc2-c2ccccc2)CC1,14,-3,6,0.9,0.53,2.7
COc1ccccc1-c1c(C)nn2c(N3CCC4(CC3)OCCO4)cc(C)nc12,98*,9,4,0.9,1.1,0.27
O=C(O)c1[nH]c2ccccc2c1-c1ccccc1,0,80*[fluorescence artefact?],2,.,-0.66,-0.11
Cc1ccc(OCC(=O)Nc2cccc(-c3nnc(-c4ccccc4)o3)c2)cc1,8,.,13,0.9,.,.
CCCCNC(=S)NNC(=O)c1cccnc1,.,16,.,.,-8.2*,0.012
O=S1(=O)C=C(Sc2nnc(-c3ccccc3)o2)c2ccccc21,31*,2,88*,0.9,.,.
CCCCOC(=O)Cc1c(O)c2ccccc2[nH]c1=O,3,0,32*,1,0.012,-0.34
CC(Oc1ccc(Cl)cc1Cl)C(=O)NC1=NN(c2ccccc2)C(=O)C1 (configuration not stated),-6,.,-15,.,0.96,-0.66
Cc1ccccc1C(=O)NNC(=S)NC(=O)c1ccc(Cl)cc1Cl,21,.,7,.,-0.04,-4*
O=C(CSC(=S)N1CCOCC1)N1N=CCC1c1ccccc1 (configuration not stated),-1,-25,2,.,-0.018,-0.54
Cc1nn(Cc2ccccc2)c(Cl)c1C(=O)OCc1nnc(-c2ccccc2)o1,24,11,0,1,0.54,-5*
CCOC(=O)c1ccccc1-n1c(C)cc(C2N=C(N)Nc3nc4ccccc4n32)c1C (configuration not stated),6,.,2,.,1.2,-2.2
O=C(C1=C(O)C(=O)N(CCN2CCOCC2)C1c1ccccn1)c1cccs1 (configuration not stated),2,5,-5,1,-0.14,0.39
Cc1ccc(N2CCN(S(=O)(=O)N3CCCCCC3)CC2)cc1Cl,0,4,31*,.,0.055,-1.5
CCCCCc1cc(=O)oc2c(C(CCN3CCCC(C)C3)c3cc(OC)c(OC)c(OC)c3)c(OC)cc(OC)c12 (configuration not stated),.,.,.,.,-2.9*,-1.1
CN(CC(=O)N1CCc2ccccc2C1)S(=O)(=O)c1ccc2c(c1)c(=O)n(C)c(=O)n2C,-1,-4,1,1,-0.89,.
Cc1cc(C)n2nc(SCc3nnc(SCc4ccccc4C)s3)nc2n1,20,.,14,.,0.46,-1.2
CN1CCN(c2ccccc2NC(=O)c2cc3ccccc3o2)CC1,6,18,8,.,1.7,0.72
SMILES,PostGolgi ctrl,Smad3 FoxH1 inh,PostGolgi yeast,TNAP act mid DEA,hDAT+cocaine,Cav32 inh
COC(=O)c1sccc1NC(=O)c1cc2c(s1)CCCC2,4,9,-7,0.9,.,.
COc1ccc(N(CC(=O)Nc2cccc(SC)c2)S(C)(=O)=O)cc1,7,-6,0,0.9,0.015,-4.8*
CC(=O)N1CCN(S(=O)(=O)c2ccccc2)C1c1ccccc1 (configuration not stated),8,2,-3,.,-0.22,0.51
COc1cccc(Nc2nc(N)nc(-c3oc4ccccc4c3C)n2)c1,77*,9,26,.,2.1,-0.2
CC(C)c1nnc(NC(=O)c2c(O)c3cccc4c3n(c2=O)CCC4)s1,59*,37,80*,0.9,0.29,-0.61
O=C(Nc1ccc(NC(=S)NC(=O)C(c2ccccc2)c2ccccc2)cc1)c1ccccc1,.,.,.,.,0.2,-4.3*

# High-throughput results (PubChem)
